D3 antag: antagonists of human D3 dopamine receptor; P35462; D3R cells, DiscoveRx beta-arrestin luminescence, antagonist mode; hits give low values; max response, negative = inhibition, %; actives 2.5% (n = 360,000); AID 652054; in the data active means max response below about -50%; inconclusive means no clear call, values can overlap the other calls; further: on the % scale 0 is the no-effect control and ±100 the full control effect
Target sequence (P35462 whole entry, looked up): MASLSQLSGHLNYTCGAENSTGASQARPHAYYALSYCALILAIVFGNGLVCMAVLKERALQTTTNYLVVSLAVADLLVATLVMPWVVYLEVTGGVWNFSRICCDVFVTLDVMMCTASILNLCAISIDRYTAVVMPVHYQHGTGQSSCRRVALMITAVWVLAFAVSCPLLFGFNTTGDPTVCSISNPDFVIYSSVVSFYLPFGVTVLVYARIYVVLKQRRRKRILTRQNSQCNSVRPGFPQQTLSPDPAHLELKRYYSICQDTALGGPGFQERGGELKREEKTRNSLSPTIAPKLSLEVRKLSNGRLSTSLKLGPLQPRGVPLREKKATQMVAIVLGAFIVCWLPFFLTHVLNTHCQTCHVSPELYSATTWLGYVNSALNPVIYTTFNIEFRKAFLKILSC
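Cells expressing the human receptor were seeded at 1500 cells/well, incubated overnight at 37 degrees C in 5% CO2, then exposed to library compounds with dopamine controls for 90 minutes at 37 degrees C before luminescent detection.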
HepG2 viability: counter-screen for TGF-b inhibitors: cytotoxicity in HepG2 cells | actives 0.76% (n = 410,000) | HepG2 CAGA-GFP viability, ATP luminescence, 18 h | AID 588856 | Potency, µM (top dose mostly 46.1 µM), for the others: top-dose activity change, negative = cytotoxicity, hits mostly cytotoxic; further: potency means the concentration at half of the fitted maximal effect
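HepG2 CAGA-GFP cells (1000/well, DMEM with 1% FBS) received compound, then TGF-beta at 500 pg/mL final, and were incubated 18 hours at 37 degrees C. Viability was read by CellTiter-Glo luminescence. Media-only wells were set as complete cell-killing and DMSO as no toxicity.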
ATXN2 expr inh: ATXN2 expression inhibition. AID 1745845. Potency, µM (series often up to 57 µM), for the others: at the highest dose activity change, negative = inhibition, actives largely listed as inhibitors. actives 0.72% (n = 360,000). HEK-293 ATXN2-luciferase reporter, luminescence, 24 h; further: potency means the concentration at half of the fitted maximal effect; on the % scale 0 is the no-effect control and ±100 the full control effect; nearly all actives have a fitted effect of over 55% in size
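ATXN2-luciferase reporter cells (luciferase flanked by upstream and downstream ATXN2 gene portions) were treated 24 h at 37 °C with compounds at up to 57 uM. SteadyGlo luminescence gave expression; GF-AFC fluorescence gave viability.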
TGFb SMAD3 inh: inhibitors of TGF-b signaling; HepG2 CAGA-GFP TGF-b/SMAD3 reporter, GFP fluorescence, 18 h; TGF-beta stimulated, 500 pg/mL final; Potency, µM (doses to about 46.1 µM), without a hit: at the top dose activity, negative = inhibition, actives largely listed as inhibitors; actives 1.2% (n = 410,000); AID 588855; further: potency means the concentration at half of the fitted maximal effect; on the % scale 0 is the no-effect control and ±100 the full control effect; nearly all actives have a fitted effect of over 65% in size
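HEPG2 CAGA-GFP cells (1000/well, DMEM with 1% FBS) were pre-incubated 2 h at 37 degrees C, given compound by pin tool, then stimulated with TGF-beta at 500 pg/mL final for 18 h before per-cell GFP fluorescence imaging.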
ATXN viability: cell viability loss in ATXN counter-screen; S2 cells (HEK-293 line with an ATXN2-luciferase reporter) viability, CellTiter-Fluor protease fluorescence, 24 h; actives 0.49% (n = 400,000); Potency, µM (titrated, usually from 56.7 µM), hits mostly cytotoxic; further: potency means the concentration at half of the fitted maximal effect; nearly all actives have a fitted effect of over 40% in size
DRD3 agonist: activates the human D3 dopamine receptor; P35462; D3R DiscoveRx beta-arrestin cells, luminescence, 90 min; max activation, %; actives 0.58% (n = 410,000); AID 652048; in the data active means max activation above about 30%; further: 0% is about no effect
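Agonist-mode cell screen: cells plated at 1500/well and incubated overnight at 37 °C, then exposed to library compounds for 90 min at 37 °C. Detection reagent was added for 30–60 min at room temperature, and luminescence was read.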
* hit, by the source's call. The list is not random: actives were taken first. Their share in the collection is about 4.7%. Unless noted, the call rests on the fitted dose curve; in most records, active means well fitted curve in the direction sought with a large enough effect; inconclusive means small, poorly fitted or top-dose-only effect, or another doubt; inactive means no such curve, though single readings can be large; an effect the other way counts as inactive or inconclusive.

For COc1cc2c(cc1OC)C1C/C(=N\O)C(CC(C)C)CN1CC2 (stereo unspecified) the results were D3 antag -58.1*, HepG2 viability -1.8%, ATXN2 expr inh -8.5%, TGFb SMAD3 inh 0.0%, ATXN viability inactive and DRD3 agonist -19.6.
`Cc1ccc(NC(=O)C2CCN(S(=O)(=O)c3cccc4nonc34)CC2)c(Cl)c1` gave HepG2 viability 7.9%, ATXN2 expr inh -8.2%, TGFb SMAD3 inh -3.7%, ATXN viability inactive and DRD3 agonist -11.3.
`Cc1c(N=C2NC(=O)/C(=C/c3ccc(O)cc3)S2)c(=O)n(-c2ccccc2)n1C` gave D3 antag -8.7, HepG2 viability 10µM*, ATXN2 expr inh 3.7%, TGFb SMAD3 inh 0.2%, ATXN viability inconclusive and DRD3 agonist -11.0.
COc1cc(NC(=O)c2ccc(Br)cc2)c(OC)cc1NC(=O)c1ccccc1 was read as D3 antag 16.7, HepG2 viability 4.6%, TGFb SMAD3 inh -1.6%, ATXN viability inconclusive and DRD3 agonist 6.4.
For COc1cc2nc(N(C)C)c(CNCc3cccc4ccccc34)cc2c(OC)c1OC the results were ATXN viability inactive.
CCN(CC)CC(=O)Oc1ccc(NC(C)=O)cc1 was read as ATXN2 expr inh 13.8% and ATXN viability inactive.
For CCCCOCCCNC(=O)C[C@@H]1C[C@@]2(C(=O)OCC)CCCC=C2N(Cc2cccc3ccccc23)C1=O the results were D3 antag 0.0, ATXN2 expr inh inconclusive, ATXN viability 35.5µM* and DRD3 agonist -0.1.
O=c1[nH]nc(CNc2ccc(O)cc2)c2ccccc12 was read as D3 antag -22.2, HepG2 viability 10µM*, ATXN2 expr inh -7.7%, TGFb SMAD3 inh inconclusive, ATXN viability inactive and DRD3 agonist -8.4.
c1ncc2snnc2n1 was read as HepG2 viability -4.6% and TGFb SMAD3 inh -0.2%.
Screening COc1cc(C(=O)NC2CCN(Cc3ccccc3)CC2)cc(Cl)c1OC returned D3 antag -99.0*, HepG2 viability -30.4%, TGFb SMAD3 inh -7.0%, ATXN viability inactive and DRD3 agonist -19.1.
For Cc1ccc2nc(CS)[nH]c2c1 the results were HepG2 viability -52.8% and TGFb SMAD3 inh -8.7%.
`CCOC(=O)C1=C(C)NC(C)=C(C(=O)OCC)C1c1ccccc1/C=C/C(=O)OC(C)(C)C` gave ATXN2 expr inh 35.5µM*, ATXN viability inconclusive and DRD3 agonist 14.5.
Screening CCOC(=O)N1CCN(c2nc(CN3CCCCC3CCO)nc3c(C)cccc23)CC1 (stereo unspecified) returned ATXN viability inactive.
For COC(=O)c1ccc(CSc2nc3c(cnn3-c3ccc(Cl)cc3)c(=O)[nH]2)o1 the results were D3 antag 26.6, HepG2 viability -1.9%, ATXN2 expr inh -1.0%, TGFb SMAD3 inh 5.9%, ATXN viability inactive and DRD3 agonist 14.3.
CSc1sccc1/C=N/NC(=O)c1ccncc1 was read as D3 antag 10.8, HepG2 viability 10.4%, TGFb SMAD3 inh 10.8%, ATXN viability inconclusive and DRD3 agonist 0.9.
For COc1cc(OC)c(NC(=O)C(NS(=O)(=O)c2cccc3nsnc23)c2ccccc2)cc1Cl (stereo unspecified) the results were HepG2 viability -27.4%, ATXN2 expr inh 2.5%, TGFb SMAD3 inh -22.8%, ATXN viability inactive and DRD3 agonist -2.1.
`CN(C)CC/C=C1\c2ccccc2COc2ccccc21` gave D3 antag -77.3*, HepG2 viability -11.8%, ATXN2 expr inh 0.4%, TGFb SMAD3 inh 9.9%, ATXN viability inactive and DRD3 agonist -89.3.
For OC1CC2CCC(C1)N2CCCN1c2ccccc2Sc2ccc(Cl)cc21 (stereo unspecified) the results were D3 antag -101.8*, HepG2 viability 22.4µM*, ATXN2 expr inh 11.2µM*, TGFb SMAD3 inh inconclusive, ATXN viability 15.8µM* and DRD3 agonist -15.8.
`CCOc1ccc(NC(=O)c2nc3nc(C)cc(C(F)F)n3n2)cc1` gave HepG2 viability 9.8%, ATXN2 expr inh -4.4%, TGFb SMAD3 inh 1.9%, ATXN viability inactive and DRD3 agonist -2.7.
`Cc1ccc(-c2nc(CS(=O)CC(=O)N3CCN(c4ccc(F)cc4)CC3)c(C)o2)cc1` (stereo unspecified) gave D3 antag -5.4, HepG2 viability -35.7%, TGFb SMAD3 inh inconclusive, ATXN viability inconclusive and DRD3 agonist -8.8.
For C#CCOCCOCCOCCNc1nc(N2CCN(C(=O)CCCCCCCCCCNC(=O)[C@H](CCCCN)n3cc(C)nn3)CC2)nc(N2CCN(C(=O)CCCCCCCCCCNC(=O)[C@H](CCCCN)n3cc(CCCC(=O)O)nn3)CC2)n1 the results were D3 antag 25.6, HepG2 viability 8.4%, ATXN2 expr inh 7.1%, TGFb SMAD3 inh inconclusive, ATXN viability inactive and DRD3 agonist 5.5.
Screening C=CCNCCOCCOc1ccc(Cl)cc1C(C)(C)C returned D3 antag -57.9*, HepG2 viability -38.9%, ATXN2 expr inh -37.0%, TGFb SMAD3 inh inconclusive, ATXN viability inconclusive and DRD3 agonist -19.8.
For Cc1ccc(OCCN2CCNCC2)c([N+](=O)[O-])c1 the results were D3 antag -86.6*, HepG2 viability -8.9%, ATXN2 expr inh 7.6%, TGFb SMAD3 inh -11.3%, ATXN viability inactive and DRD3 agonist -11.2.
`O=[N+]([O-])c1ccc(/C=C2\C=C(C(O)c3ccc([N+](=O)[O-])cc3)c3ccccc32)cc1` (stereo unspecified) gave HepG2 viability -20.5% and TGFb SMAD3 inh 7.08µM*.
S=C(NCCCc1cnc[nH]1)NCCCN(CCc1ccc(Cl)cc1)c1ccc(Br)cn1 was read as HepG2 viability 10µM* and TGFb SMAD3 inh inconclusive.
Screening COc1ccc(C(CNC(=O)c2cc3ccccc3o2)N2CCCCC2)cc1 (stereo unspecified) returned D3 antag -73.8*, HepG2 viability -7.1%, ATXN2 expr inh 5.8%, TGFb SMAD3 inh -11.3%, ATXN viability inactive and DRD3 agonist -17.6.

Screening data from PubChem.
